A selection: hits, their analogues and other compounds. The true share with any hit is near 2.5%.
EWS-Fli inh: EWS/Fli transcriptional activity inhibition; A673 NR0B1-luciferase reporter, viability-normalised; inhibition, % at 12.6 µM; 0.67% of 350,000 active; AID 651661;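 active = mean inhibition of at least 50% after viability correction, with every replicate also passing that limit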;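 also: firefly luciferase signal divided by Alamar Blue viability fluorescence both relative to DMSO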
GAA850 FXN act: increases GAA850 frataxin promoter reporter activity; HEK293 lucGAA850 FXN promoter luciferase reporter, 24 h; percent of 10 µM SAHA response; activation, % at 6 µM; 0.56% of 360,000 active; AID 540364;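 active = activation above the average of all compounds screened plus 3 SD, cutoff fixed separately per campaign, cut at about 7.5% in these data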
PAX8 reporter: lowers PAX8-driven luciferase in RMG-I cells; inhibition, % at 12.6 µM; AID 652154; 1.2% of 360,000 active; RMG-I TPO-luciferase reporter, SteadyGlo, 24 h;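 active = mean replicate inhibition at least 60% with every replicate also reaching 60%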;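 also: luciferase light reporting Pax8 driven TPO promoter activity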
CFTR F508del cor: correctors of CFTR F508del function in bronchial epithelial cells | 0.36% of 350,000 active | activity (quench increase), % at 7.58 µM | CFBE cells, YFP halide quenching; stimulated with forskolin plus potentiator P3; % fluorescence drop versus neutral controls | AID 720511;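 active = mean added fluorescence quench of at least 8% versus neutral control, with both replicates also reaching 8%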;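 also: cells transiently co-express mutant CFTR-F508del with the halide-sensitive YFP; corrector assay measuring rescue of mutant channel to the surface after 24 h compound exposure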
HIV Env fusion: inhibitors of HIV Env-mediated cell fusion; AID 651610; HeLa-JRFL Env/CEM21 cell fusion, luciferase; 1.1% of 360,000 active; inhibition, % at 12.3 µM;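 active = mean replicate inhibition score of at least 50 and every replicate individually at or above 50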
Numbers stand for hits; . = inactive; ? = inconclusive; / = no result shown; [ ] = remark or other dose.

SMILES | EWS-Fli inh | GAA850 FXN act | PAX8 reporter | CFTR F508del cor | HIV Env fusion
CCCCNc1cc(C(=O)O)cc(S(N)(=O)=O)c1Oc1ccccc1 | . | . | . | 8.6 | .
COc1ccc(C(=O)OCC(=O)c2c[nH]c3ccccc23)c(OC)c1 | . | . | . | . | .
CC1=C(C(=O)OCc2ccc3c(c2)OCO3)C(c2ccccc2)NC(=O)N1 (stereo not drawn) | / | . | / | / | 107
CCCCC(=O)NC(c1ccc(Cl)cc1Cl)c1ccc2cccnc2c1O (stereo not drawn) | . | . | 65.6 | . | .
O=C(C[C@@H]1CC[C@@H](NS(=O)(=O)c2ccc(F)cc2)[C@H](CO)O1)NC1CCC1 | . | / | . | . | .
O=C1c2ccccc2C(=O)c2c1cccc2N1CCCC1 | . | . | . | 8.0 | .
COc1ccc(-c2csc(NC(=O)CSCc3c(C)noc3C)n2)cc1OC | . | . | . | . | .
COc1ccc(NC(=O)C(CC(=O)O)Cc2ccc(Cl)cc2)cc1 (stereo not drawn) | . | . | . | 8.9 | .
COc1ccccc1C(=O)O/N=C(\N)c1ccccn1 | . | . | . | . | .
O=C(c1cccc(F)c1)N1CCCCN2[C@H](C1)[C@@H](c1ccc(-c3ccc(F)cc3)cc1)[C@@H]2CO | . | / | 65.1 | . | /
CNC[C@@H]1Oc2c(NC(=O)Nc3ccc(F)cc3)cccc2C(=O)N([C@H](C)CO)C[C@H]1C | . | / | . | . | /
O=CNc1cc(-c2cccc(F)c2)cn2c(-c3ccc(F)cc3)cnc12 | . | . | . | . | .
COc1cc(S(=O)(=O)N(CCc2ccccc2)Cc2cccs2)ccc1-n1cnnn1 | / | . | / | / | ?
Cc1ccc(S(=O)(=O)Nc2ccc3c(c2)C(=O)N([C@H](C)CO)C[C@@H](C)[C@H](CN(C)S(=O)(=O)c2ccc(F)cc2)O3)cc1 | . | / | / | . | 60[16.7 µM]
Cc1cc(-n2c(SCC(=O)Nc3ccc(F)c(F)c3)nc3n[nH]c(C)c3c2=N)ccc1Cl | . | . | 77 | . | .
c1ccc(Nc2ccccc2Nc2ccccn2)nc1 | . | . | / | . | /
COc1ccc(S(=O)(=O)Nc2ccc3c(c2)C(=O)N([C@H](C)CO)C[C@H](C)[C@H](CN(C)S(=O)(=O)c2ccc(F)cc2)OCCCC[C@@H](C)O3)cc1 | . | / | . | . | .
COc1cccc(CN2CC(C(=O)N(C)Cc3[nH]c4ccccc4c3C)CCC2=O)c1 (stereo not drawn) | . | . | . | . | .
COc1ccc2c3c(n(C)c2c1)[C@@H](CO)N(C(=O)CN1CCOCC1)CC31CN(C(C)=O)C1 | . | / | / | . | /
COc1cc2c(cc1OC)C(c1cccs1)N(C(=O)c1cccnc1)CC2 (stereo not drawn) | . | . | . | 9.9 | .
C[C@H](CO)N1C[C@H](C)[C@@H](CN(C)C(=O)C2CCOCC2)Oc2cc(C3=CCCC3)ccc2S1(=O)=O | . | / | . | . | .
COCCNC(=O)C[C@H]1C[C@H]2c3cc(NC(=O)Cc4ccncc4)ccc3O[C@H]2[C@H](CO)O1 | . | / | . | . | .
CN(C)c1ccc2c(c1)[C@H]1C[C@H](CC(=O)NCC3CC3)O[C@H](CO)[C@H]1O2 | . | / | . | . | .
C[C@H](NC(=O)c1ncn2c1C(=O)NC[C@H]2C)c1ccccc1 | . | . | . | . | .
O=C(CCl)Nc1ccc(-c2ccccc2)cc1 | 64 | . | . | . | .
SMILES | EWS-Fli inh | GAA850 FXN act | PAX8 reporter | CFTR F508del cor | HIV Env fusion
Cc1ccccc1N1CCN(C(=O)c2ccc(Oc3ccc(C(F)(F)F)cn3)cc2)CC1 | / | . | / | / | 68.4
C[C@H](CO)N1C[C@H](C)[C@@H](CN(C)S(=O)(=O)c2ccc(Cl)cc2)OCCCC[C@H](C)Oc2ccc(NS(=O)(=O)c3ccc(F)cc3)cc2C1=O | . | / | 84.2 | . | .
O=S(=O)(CC(CN1CCCCC1)N1CCCCC1)c1ccc2ccccc2c1 (stereo not drawn) | . | . | . | . | .
O=C(CN1CCN(S(=O)(=O)c2ccc(Cl)c(Cl)c2)CC1)N1CCCCC1 | . | . | . | . | /
CC(Nc1cc(N2CCCC2)ccc1[N+](=O)[O-])c1ccccc1 (stereo not drawn) | / | . | / | / | /
COc1cccc(-c2ccc3c(c2)[C@H]2[C@H](CCN2C(=O)C2CCCC2)[C@H](CO)N3)c1 | . | / | ? | . | 55.7[16.7 µM]
CC(C)CC#Cc1ccc2c(c1)O[C@@H](CN(C)S(=O)(=O)c1ccc(F)cc1)[C@H](C)CN([C@H](C)CO)S2(=O)=O | . | / | 67 | . | .
C[C@H]1CN([C@@H](C)CO)C(=O)c2cc(NC(=O)NC3CCCCC3)ccc2O[C@@H]1CN(C)C(=O)Nc1ccc(C(F)(F)F)cc1 | . | / | . | . | .
